“And” between values parts separate entries of the source, which are not always exact repeats. Identical values can stand only once. Inconclusive results are not listed. The source made the active and inactive calls. Calls come from the whole dose curve.
Assay: qHTS Assay for Lipid Storage Modulators (AID 1519); for activity change, negative = inhibition: % is set by controls: 0 for no effect and ±100 for the full control effect
Conditions: Drosophila S3 cells, BODIPY lipid droplet/cell ratio, laser cytometry, cells loaded with oleic acid
Text: NIH Molecular Libraries Probe Production Centers Network [MLPCN]
NIH Chemical Genomics Center [NCGC]
Assay Submitter (PI): Beller, Mathias; Max-Planck-Institut fur Biophysikalische Chemie
NCGC Assay Overview: Storing lipids as a reservoir for energy or the anabolism of elementary metabolites is a common feature of probably all cells and is conserved from bacteria to humans. The universal cellular lipid storage organelle is the so-called lipid storage droplet (LD). Although ubiquitous, LDs share a simple structure composed of a hydrophobic core that harbors the storage lipids, which is shielded by a droplet-specific phospholipid monolayer to which proteins are attached. The current model of LD biogenesis involves an incorporation of the lipid core into the membrane leaflets of the endoplasmic reticulum (ER) followed by a subsequent budding-like maturation of a LD, which ultimately pinches off. Once released, LD volume can increase by localized lipogenesis or fusion of existing droplets. Storage lipids are re-mobilized enzymatically by lipase activity. Lipase regulation in the adipocyte is heavily studied and involves multiple components including catecholamine signaling, the LD-associated proteins Perilipin and comparative gene identification-58 (CGI-58) and at least two lipases named hormone sensitive lipase (HSL) and adipocyte triglyceride lipase (ATGL). LD regulation outside of the adipocyte is poorly understood and only few components are known. However, there is an urgent need to learn more about ectopic fat depots as mislocalized storage of lipids, for example in the liver or muscle, is an eminent health problem associated with insulin resistance or the metabolic syndrome. We developed a laser-scanning cytometer assay to enable 1,536-well screening and combined the results of the small molecules screen with an RNAi database based on lipid storage.
NCGC Assay Protocol Summary:
We dispensed 4 uL of cells at 1.25 x 10^6 cells/mL into LoBase Aurora COC 1,536-well plates (black walled, clear bottom) with a bottle-valve solenoid-based dispenser (Aurora) to obtain 5,000 cells/well. Triacsin C (Sigma-Aldrich T-4540), an inhibitor of long-chain fatty acyl CoA synthetase that blocks synthesis of triglycerides, was used as a positive control for lipid under-storage. A total of 23 nL of compound solution of different concentrations were transferred to the assay plates using a Kalypsys pin tool equipped with a 1,536-pin array containing 10-nL slotted pins (FP1S10, 0.457-mm diameter, 50.8 mm long; V&P Scientific). One microliter of oleic acid (400 uM) was added, and the plate was lidded with stainless steel rubber gasket lined lids containing pinholes. […] Fluorescence was detected by excitation of the fluorophores with a 488-nm laser on an Acumen Explorer (TTP Lab Tech). The total intensity in channel 1 (500-530 nm) reflected lipid droplet accumulation. […] The ratio of the total intensity in PMT channel 1 over total intensity of channel 3 was also calculated. Percent activity was computed relative to an internal control (100% inhibited lipid droplet deposition due to the presence of 20 uM Triacsin C), which was added to 32 wells/plate.

[1] = measured here: cell count channel max response
[2] = measured here: lipid channel max response

Structure (SMILES) | activity change, negative = inhibition (at 25.7 µM (top of the series)) | max response [1] | max response [2] | activity change, negative = inhibition (at 57.5 µM (top of the series))
NCCc1ccn[nH]1 | -0.85% (inactive) | 12.5% | 11.2% | 
CCN(CC)C(=O)N1CCN(C)CC1 | -0.935% (inactive) | -1.64% and 22.2% | 2.25% and 24.5% | 4.02% (inactive)
Oc1c(I)cc(Cl)c2cccnc12 | -3.26% (inactive) | -21.6% and -13.1% | -24.9% and -6.72% | 2.97% (inactive)
C1CCc2nnnn2CC1 | 0.501% (inactive) | 12.5% and 9.15% | 18% and 12.4% | 0.8% (inactive)
C[C@@H](CN(C)C)CN1c2ccccc2Sc2ccccc21 | -1.55% (inactive) | -4.09% | -6.89% | 
O=C(CCCN1CCC(O)(c2ccc(Br)cc2)CC1)c1ccc(F)cc1 | -4.42% (inactive) | -5.85% | -9.42% | 
COc1c(C)c2c(c(O)c1C/C=C(\C)CCC(=O)O)C(=O)OC2 | -1.1% (inactive) | 6.28% | 5.14% | 
CCCCOc1cc(C(=O)NCCN(CC)CC)c2ccccc2n1 | -1.17% (inactive) | -8.72% and 19.1% | -8.39% and 23.8% | 1.92% (inactive)
COc1ccc(OC)c(C(O)CNC(=O)CN)c1 (stereo not drawn) |  | 10.1% | 23.2% | 8.05% (inactive)
CC(=O)Nc1c(I)cc(I)c(C(=O)O)c1I |  | 5.35% | 12.7% | 5.69% (inactive)
CCN(CCCCOC(=O)c1ccc(OC)c(OC)c1)C(C)Cc1ccc(OC)cc1 (stereo not drawn) |  | 17.5% | 26.2% | 3.28% (inactive)
CCCC(=O)Nc1ccc(OCC(O)CNC(C)C)c(C(C)=O)c1 (stereo not drawn) |  | 16.7% | 24.3% | 5.02% (inactive)
CCN(CC)CCOC(=O)C(c1ccccc1)C1CCCCC1 (stereo not drawn) |  | 11.2% | 13.6% | -0.866% (inactive)

From PubChem BioAssay (NCATS)
